Here are results for 40 sequences from the supplement of paper PMC6555819.

This assay relates to VDR:RXRa (NR concentration 270 nM, RXRa partner concentration 90 nM). The experiment in a line: PBM binding z-score (relative to random genomic background probes); higher = stronger binding; sequences stand for … in GC…GCGATTGACAGCGTAGAATGAAGG
How it is done:
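Protein-binding microarray (Agilent 4x180K custom design, double-stranded 60-nt probes: 5' GC cap, 34-nt variable region, 24-nt constant primer region; full probe sequence given). Purified or IVT nuclear receptor:RXRα heterodimers (3:1 NR:RXRα, mostly 270:90 nM) or homodimers were incubated for 1 h in PBS with 2% milk and no ligand, then detected with Alexa488 antibodies. Fluorescence from o1-orientation probes (~5 replicates averaged) was converted to z-scores against 500 random hg19 background probes. Variable regions are seed direct-repeat (DR0–DR5) sites, all their single-nucleotide variants and half-site ablations.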
For the sequence ATTTGTAGGTTAGCTGGGGTCATTCAGACTAGGC, the PBM binding z-score is 6.42. Next, CGTCAAAGTTCAAGGTAACGGAACAGAAAGCAGC: 3.63; CCTCGCAGGCCAATCTGGGTCACTCAAGGCTTGA: 0.596. TGAATGAGGTTATAAGATCAGGGAACGTTGCAAA yielded a PBM binding z-score of 0.749. Next, CGTCCAAGGTCAAGGGTCAGTGAAGAGATGACGG: 5.63; TTACCAAGGTGAAGGTCGTTGCTCCCTCTGTAGA: 1.36. With CGAACTAGGTCATGGACAGGACAGTGAATAGTAA, the PBM binding z-score worked out at 2.3. ATCGAAAGGTCGAAGGTTAGTATACCCACCCGAA: the PBM binding z-score worked out at 3.14. AAATGTAGGTTATCGGGTCATTCAGTTTGCGCAT registered a PBM binding z-score of 5.22.

Turning to TCTATTAGTTGAAGGTCAACCGACGAGTCCGTTT, the PBM binding z-score was found to be 3.85. ATATGTAGGTTACATCCCGGTCATTCAGGCTATG showed a PBM binding z-score of 1.79. Turning to CCTTACGGGTCACTCCAGGTTACAGCATCGGAGT, the PBM binding z-score amounted to 3.95. Regarding CGTCCAAGGTCAAGGTCCGTGAAAGAGACTCGAA, the PBM binding z-score came out at 4.04. In the case of CCTACCAGGCCAGGGTCACTCAAGCATTTCGCTT it was 2.7; in that of TCTCGGAGGACACGAAGGGCAGAGCTTTCCAGAG, 0.0136; in that of TCCGACAGGTGAAGGTAACTCAGGTACGCAGTCG, 0.225. With CGCGAAAGGTCGTGCTCAGGTGAGTATACCAAAC, the PBM binding z-score turned out to be 3.57. As for GCTAGTTGGTCAGTAAAAGGTCACAGACCGGTCG, the PBM binding z-score stood at 3.94. ATCGAAAGGTAGTGAGGTGAGTATACAGAAAGGC showed a PBM binding z-score of -0.165. ATATGTAGGTTAGCTAGGGTCATTCAGACTAGGC showed a PBM binding z-score of 5.2.

CCTAGCAGGCCAATCTGGGTTACTCAAGGCTTGA came in with a PBM binding z-score of -0.43. As for TAGCCTAGATCATTCAGGGGCCAGTATAGAAAGC, the PBM binding z-score was -0.321.

ATATGTAGCTTATCGGGTCATTCAGTTTGCGCAT came in with a PBM binding z-score of 4.71. Next, TTACCAAGGTGAGCTGAGGTCGTTGCTCCAACTC: 4.1. On to GCTATTAGTTGAAAGGGTAACCGAATGATTCTCG, for which the PBM binding z-score turned out to be 0.289. Next, AAATGTAGGTTAGCTGGGGTCATTCAGACTAGGC: 6.03; GGAACGAGGGCATTCGAGTTGATAGCGTGGCGAT: 3.59; AGAATGAGGTTTTACGTAGATCAGGGAAGAAAGT: -0.19. Sequence ATACCAAGGTGGTCGTGAGGTCGTTGATACTAAC gave a PBM binding z-score of 2.79.

GGAACGAGGGCAAGTTAATAGCAGAGTTTGATGG registered a PBM binding z-score of 0.803.

On to TTACCAAGGTGAGCTGAGGTGGTTGATCCAACTC, for which the PBM binding z-score was -0.288.

With CCGACTGGGGCAGAGAGGTTACCATACCATCCGG, the PBM binding z-score turned out to be 1.73. ATCGAAAGGTCGAAGTTGAGTATACCCACCCGAA displayed a PBM binding z-score of 3.08.

Turning to GCTAGTTGGTCAGTAAAAGGTCACACCCCGGTCG, the PBM binding z-score amounted to 3.83. In the case of CGTCCAAGGTCAATGCTAGGTCAGTGAGAGCATT, the PBM binding z-score is 5.11. ACTGACAGGTGAGTGAAGGTAACTCAGCTGGACG returned a PBM binding z-score of -0.322. As for CCTACCGGGCCATCAGGTCATTGATATCAACGTT, the PBM binding z-score amounted to 1.83. On to ACTATTAGTTGAGACGAAGGCAACCGATAGGTTG, for which the PBM binding z-score is -0.504. In the case of TCTCGGAGGACACGAAGGTCAGAACTTTCCAGAG it was 2.18. Next, ACTAATAGTTGAGACGAGGGCAACCGATAGGTTG: 1.27.
